The source of these data is PubChem BioAssay (NCATS).

Inconclusive results are not listed. The source made the active and inactive calls. Calls come from the whole dose curve; as a rule, active = well fitted inhibition curve with a large enough effect; inconclusive = small, poorly fitted or top-dose-only effect; inactive = flat fitted curve, though single readings scatter.

Holding throughout (experiment): qHTS profiling for inhibitors of Plasmodium falciparum proliferation (AID 504749); note: nearly all actives have a fitted effect of over 60% in size
Holding throughout (conditions): P. falciparum in erythrocytes, SYBR Green DNA, 72 h; series mostly up to 28.7 µM

One experiment relates to CP297. Put shortly: (§1)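 Three-day growth assay of blood-stage parasites in erythrocytes (0.3% parasitemia, 2.5% hematocrit) at 37 C, 5% CO2, quantified by SYBR Green DNA staining after overnight detergent lysis.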
In a further experiment the test system is CP305. Summed up: as §1
The next experiment relates to CP315. Summed up: as §1
The next experiment deals with CP325. Put shortly:
as §1

Another experiment relates to CP329. Summed up: as §1
The subject of another experiment is DFO2036. Summed up:
as §1

The subject of a further experiment is DIV17. Put shortly:
as §1

The subject of the next experiment is DIV30. Put shortly: as §1
The subject of the next experiment is Dd2. Put shortly: as §1
Another experiment deals with ECU. Put shortly: as §1
For the next experiment, the system named is FAB9. Summed up:
as §1

The next experiment has as its system GB4. Summed up:
as §1

The next experiment deals with HB3. Summed up: as §1
Another experiment deals with JCK. Summed up: as §1
The subject of another experiment is N140. Summed up: as §1
In another experiment the test system is P93_24. Summed up:
as §1

Another experiment has as its system P94_40. Summed up:
as §1

The next experiment relates to CP335. Put shortly:
as §1

The subject of another experiment is DIV14. Put shortly:
as §1

The subject of the next experiment is ICS. Put shortly: as §1
Potency is the fitted concentration of half-maximal effect.

With `CC/C=C\C/C=C\C/C=C\CCCCCCCC(=O)O`, the Potency entry with CP297, with CP305, with CP315, in the experiment on CP325, with CP329 and in the experiment on DFO2036 was “inactive” throughout. The Potency entry with DIV17, in the experiment with DIV30, in the experiment on Dd2, in the experiment on ECU, with FAB9 and in the experiment on GB4 was “inactive” each time. Moreover, the Potency result in the experiment with HB3, with JCK, in the experiment with N140, with P93_24 and in the experiment on P94_40 was “inactive” each time.
Consider `O=C1CCC(=O)N1CO`, for which the Potency entry in the experiment with CP305, in the experiment with CP315, in the experiment on CP325, in the experiment with CP329, with CP335 and in the experiment on DFO2036 was “inactive” each time. Besides, the Potency entry in the experiment on DIV14, with DIV17, with DIV30, with Dd2, with ECU and in the experiment on FAB9 was “inactive” each time. Moreover, the Potency entry with GB4, in the experiment on HB3, with ICS, in the experiment with JCK, in the experiment with N140 and in the experiment on P93_24 was “inactive” in each case. The Potency entry in the experiment on P94_40 is “inactive”.
On to `CCN(CC)CCCC(C)Nc1cc(/C=C/c2ccccc2Cl)nc2cc(Cl)ccc12` (configuration not stated), for which the Potency in the experiment with CP297 is 7.57 µM (active); in the experiment with CP325 it was 0.849 µM (active); in the experiment on CP329, 6.75 µM (active); in the experiment with CP335, 2.69 µM (active); with DFO2036 it was 1 µM (active); with DIV14 it was 4.26 µM (active). Further, the Potency with DIV17 is 4.26 µM (active); with DIV30, 1.69 µM (active); in the experiment with Dd2, 2.24 µM (active); in the experiment with ECU it was 2.51 µM (active); with GB4, 4.78 µM (active); in the experiment on HB3, 2 µM (active). Moreover, the Potency with ICS is 0.398 µM (active); in the experiment with JCK, 11.2 µM (active); in the experiment on N140, 3.16 µM (active); in the experiment with P93_24, 2 µM (active); in the experiment with P94_40, 1.78 µM (active).
For the compound `COc1cc(NCCCC(C)N)c2ncccc2c1` (configuration not stated), the Potency in the experiment with CP297 is 8.49 µM (active); with CP305 it was 6.75 µM (active); with CP325, 7.57 µM (active); with CP335, 6.75 µM (active); in the experiment with DFO2036, 11.2 µM (active); in the experiment on DIV14, 2.13 µM (active). Also, the Potency in the experiment on DIV17 was 1.35 µM (active); in the experiment on DIV30 it was 4.78 µM (active); in the experiment on Dd2 it was 2 µM (active); with ECU, 2.82 µM (active); in the experiment with FAB9, 4.47 µM (active); with GB4 it was 2.13 µM (active). Also, the Potency was 3.55 µM (active) in the experiment on HB3; 0.891 µM (active) with ICS; 5.62 µM (active) in the experiment on N140; 2.24 µM (active) with P93_24; 4.47 µM (active) with P94_40.
Regarding `CC(C)NCC(O)COc1ccccc1-n1cccc1` (configuration not stated), the Potency result in the experiment with CP305, with CP315, in the experiment with CP325, in the experiment on CP329, in the experiment on CP335 and in the experiment with DFO2036 was “inactive” each time. In addition, the Potency entry in the experiment with DIV17, with DIV30, with ECU, in the experiment with FAB9, in the experiment with HB3 and with JCK was “inactive” in each case. In addition, the Potency result in the experiment on N140, with P93_24 and with P94_40 was “inactive” each time.
With `CCCCCCCCCCCCCCCCOCCOCCOCCOCCOCCOCCOCCOCCOCCOCCOCCOCCOCCOCCOCCOCCOCCOCCOCCOCCO`, the Potency was 12 µM (active) with CP305; 13.5 µM (active) with DIV14; 13.5 µM (active) with DIV17; 11.2 µM (active) in the experiment with Dd2; 1.26 µM (active) in the experiment on ECU; 7.08 µM (active) in the experiment on HB3. Also, the Potency is 4.47 µM (active) in the experiment with ICS, 10 µM (active) in the experiment on N140 and 11.2 µM (active) with P93_24. Also, the Potency entry in the experiment with CP315 and with CP335 was “inactive” throughout.
`N[C@@H](Cc1cc(I)c(Oc2ccc(O)c(I)c2)c(I)c1)C(=O)O`: the Potency entry in the experiment with CP305, in the experiment with CP315, in the experiment with CP325, with CP329, in the experiment with FAB9 and in the experiment with HB3 was “inactive” throughout. Besides, the Potency entry with JCK was “inactive”. Moreover, the Potency is 13.5 µM (active) with DIV14 and 11.2 µM (active) with ICS.
Consider `Cc1cc(C(=O)NCCc2ccc(S(=O)(=O)NC(=O)NN3CCCCCC3)cc2)no1`, for which the Potency result in the experiment with CP305, with CP315, with CP325, with CP329, in the experiment with CP335 and with DFO2036 was “inactive” in each case. Further, the Potency entry in the experiment on Dd2, in the experiment on ECU, in the experiment with FAB9, with HB3, in the experiment with ICS and with JCK was “inactive” each time. Moreover, the Potency entry in the experiment on N140, in the experiment with P93_24 and in the experiment with P94_40 was “inactive” each time.
Take `CCOc1cc(-c2nccc3cc(OC)c(OC)cc23)cc(OCC)c1OCC`: the Potency entry in the experiment with CP325 was “inactive”. For the same compound, the Potency with ECU is 11.2 µM (active).
